# About 410 targets per protein were measured; listed, in parts, are those with the strongest signals and a random draw of the rest.
# B1: rCnSL-proA (Clitocybe nebularis) (protein)
# chain: AAFFSLVVLLALLPFGIHASALPSTELTPRVNPNLPGPNDVFVGFRGTNNIVGAIYEKDGIKDTPLNNGADAEMGPGSYITDGLFTARIFASGSAGNNPGTTATVCKIYASGVQWRGAPKGYIPVAYFGNGPTAEQRRQTYLRTLGLPGTAIRFGNLNTNPGQGPTAPRQMVVPPGPLRSLLKASCFPAADTRLPQTLHYFEKRVDWNIITAADSQTWGH
# Experiments:
# Assay in all cases: glycan array binding signal (z-score within array); higher = stronger binding
# Settings in all cases: glycan notation: IUPAC condensed, linker removed
# [1] = target: Gal(b1-4)GlcNAc(b1-3)Gal(b1-4)GlcNAc(b1-3)GalNAc
# Outline: (§1)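 Arrays were curated from the Consortium for Functional Glycomics database, 3228 in total, and kept only where the protein sequence was available. Binding is expressed as a within-array Z-score. This score was averaged across arrays of the same protein sequence at different concentrations or buffers and across linkers, and negative values can be read as non-binding.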
# [2] = target: Gal(b1-4)GlcNAc(b1-3)[Fuc(a1-3)GlcNAc(b1-6)]Gal(b1-4)Glc
# Outline: as §1
# Gal(b1-4)GlcNAc6P = target: Gal(b1-4)GlcNAc6P
# Outline: as §1
# Gal6S(b1-4)Glc = target: Gal6S(b1-4)Glc
# Outline: as §1
# [3] = target: GalNAc(a1-3)GalNAc(b1-3)Gal(a1-4)Gal(b1-4)Glc
# Outline: as §1
# [4] = target: GalNAc(b1-3)Gal(a1-6)Gal(b1-4)Glc
# Outline: as §1
# [5] = target: GalNAc(b1-4)GlcNAc(b1-2)Man(a1-3)[GalNAc(b1-4)GlcNAc(b1-2)Man(a1-6)]Man(b1-4)GlcNAc(b1-4)GlcNAc
# Outline: as §1
# [6] = target: GlcNAc(b1-3)Gal(b1-4)GlcNAc(b1-2)Man(a1-3)[GlcNAc(b1-3)Gal(b1-4)GlcNAc(b1-2)Man(a1-6)]Man(b1-4)GlcNAc(b1-4)GlcNAc
# Outline: as §1
# [7] = target: GlcNAc(b1-3)Gal(b1-4)GlcNAc(b1-3)Gal(b1-4)GlcNAc(b1-3)Gal(b1-4)GlcNAc(b1-2)Man(a1-3)[GlcNAc(b1-3)Gal(b1-4)GlcNAc(b1-3)Gal(b1-4)GlcNAc(b1-3)Gal(b1-4)GlcNAc(b1-2)Man(a1-6)]Man(b1-4)GlcNAc(b1-4)GlcNAc
# Outline: as §1
# [8] = target: GlcNAc(b1-3)Gal(b1-4)GlcNAc(b1-3)Gal(b1-4)GlcNAc(b1-3)Gal(b1-4)GlcNAc(b1-2)Man(a1-3)[GlcNAc(b1-3)Gal(b1-4)GlcNAc(b1-3)Gal(b1-4)GlcNAc(b1-3)Gal(b1-4)GlcNAc(b1-2)Man(a1-6)]Man(b1-4)GlcNAc(b1-4)[Fuc(a1-6)]GlcNAc
# Outline: as §1
# [9] = target: GlcNAc(b1-3)[GlcNAc(b1-6)]Gal(b1-4)GlcNAc
# Outline: as §1
# [10] = target: GlcNAc(b1-4)GlcNAc(b1-4)GlcNAc
# Outline: as §1
# [11] = target: GlcNAc(b1-4)[GlcNAc(b1-6)]GalNAc
# Outline: as §1
# [12] = target: GlcNAc(b1-6)Gal(b1-4)GlcNAc
# Outline: as §1
# [13] = target: Man(a1-3)[Man(a1-6)]Man(a1-6)[Man(a1-3)]Man(b1-4)GlcNAc(b1-4)GlcNAc
# Outline: as §1
# [14] = target: Neu5Ac(a2-3)Gal(b1-3)GalNAc
# Outline: as §1
# [15] = target: Neu5Ac(a2-3)Gal(b1-3)GlcNAc(b1-2)Man(a1-3)[Neu5Ac(a2-3)Gal(b1-3)GlcNAc(b1-2)Man(a1-6)]Man(b1-4)GlcNAc(b1-4)GlcNAc
# Outline: as §1
# [16] = target: Neu5Ac(a2-3)Gal(b1-3)GlcNAc(b1-6)GalNAc
# Outline: as §1
# [17] = target: Neu5Ac(a2-3)Gal(b1-3)[Fuc(a1-4)]GlcNAc(b1-3)Gal(b1-4)[Fuc(a1-3)]GlcNAc
# Outline: as §1
# [18] = target: Neu5Ac(a2-3)Gal(b1-4)GlcNAc(b1-3)Gal(b1-4)GlcNAc(b1-3)Gal(b1-4)GlcNAc(b1-2)Man(a1-3)[Neu5Ac(a2-3)Gal(b1-4)GlcNAc(b1-3)Gal(b1-4)GlcNAc(b1-3)Gal(b1-4)GlcNAc(b1-2)Man(a1-6)]GalNAc
# Outline: as §1
# [19] = target: Neu5Ac(a2-3)Gal(b1-4)GlcNAc(b1-6)[Neu5Ac(a2-3)Gal(b1-3)]GalNAc
# Outline: as §1
# [20] = target: Neu5Ac(a2-3)Gal6S(b1-4)[Fuc(a1-3)]GlcNAc
# Outline: as §1
# Neu5Ac(a2-6)Gal(b1-4)Glc = target: Neu5Ac(a2-6)Gal(b1-4)Glc
# Outline: as §1
# [21] = target: Neu5Ac(a2-6)Gal(b1-4)GlcNAc(b1-2)Man(a1-3)[Man(a1-6)]Man(b1-4)GlcNAc(b1-4)GlcNAc
# Outline: as §1
# [22] = target: Neu5Ac(a2-6)Gal(b1-4)GlcNAc(b1-3)Gal(b1-4)GlcNAc
# Outline: as §1
# [23] = target: Neu5Ac(a2-6)Gal(b1-4)GlcNAc(b1-6)[Gal(b1-3)]GalNAc
# Outline: as §1
# [24] = target: Neu5Ac(a2-8)Neu5Ac(a2-8)Neu5Ac(a2-3)Gal(b1-4)Glc
# Outline: as §1
# [25] = target: Neu5Gc(a2-6)Gal(b1-4)GlcNAc
# Outline: as §1
binder,measurement,setting,value
B1,glycan array binding signal (z-score),[1],1.57
same,glycan array binding signal (z-score),[2],0.661
same,glycan array binding signal (z-score),Gal(b1-4)GlcNAc6P,-1.27
same,glycan array binding signal (z-score),Gal6S(b1-4)Glc,-0.662
same,glycan array binding signal (z-score),[3],-0.574
same,glycan array binding signal (z-score),[4],0.329
same,glycan array binding signal (z-score),[5],3.42
same,glycan array binding signal (z-score),[6],0.077
same,glycan array binding signal (z-score),[7],-0.215
same,glycan array binding signal (z-score),[8],0.698
same,glycan array binding signal (z-score),[9],-0.723
same,glycan array binding signal (z-score),[10],-0.208
same,glycan array binding signal (z-score),[11],-0.002
same,glycan array binding signal (z-score),[12],-0.312
same,glycan array binding signal (z-score),[13],0.14
same,glycan array binding signal (z-score),[14],-0.476
same,glycan array binding signal (z-score),[15],5.37
same,glycan array binding signal (z-score),[16],0.201
same,glycan array binding signal (z-score),[17],-0.238
same,glycan array binding signal (z-score),[18],4.1
same,glycan array binding signal (z-score),[19],-0.211
same,glycan array binding signal (z-score),[20],-0.672
same,glycan array binding signal (z-score),Neu5Ac(a2-6)Gal(b1-4)Glc,-0.233
same,glycan array binding signal (z-score),[21],-0.337
same,glycan array binding signal (z-score),[22],-0.269
same,glycan array binding signal (z-score),[23],-0.387
same,glycan array binding signal (z-score),[24],-0.436
same,glycan array binding signal (z-score),[25],-0.088

# Source: the supplement of paper PMC8728848
